Reference: PubChem BioAssay (NCATS)
Inconclusive results are not listed. The source made the active and inactive calls. The call rests on the fitted dose curve; in most records, active means well fitted curve in the direction sought with a large enough effect; inconclusive means small, poorly fitted or top-dose-only effect, or another doubt; inactive means no such curve, though single readings can be large; an effect the other way counts as inactive or inconclusive.

Key:
[1] = qHTS to identify inhibitors of the type 1 interferon - major histocompatibility complex class I in skeletal muscle: primary screen against the NCATS Pharmaceutical Collection (AID 1347407);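 further: luminescence of HiBiT knocked into endogenous HLA-B as interferon-induced MHC class I level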; further: potency means the concentration at half of the fitted maximal effect
In short: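 A qHTS format is used: 8-point, 1:5 compound series with 46 uM top final concentration, applied alongside 4 ng/ml IFN-beta to HLA-B*08:01-HiBiT knock-in myoblasts. Luminescence is measured after 24 h treatment.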

[2] = target: Protein phosphatase 1D (Homo sapiens) (UniProt O15297); assay: RapidFire Mass Spectrometry qHTS Assay for Modulators of WT P53-Induced Phosphatase 1 (WIP1) (AID 1347424);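 further: amount of dephosphorylated VEPPL-S-QETFS peptide product formed by WIP1; series mostly up to about 63 µM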
Protein phosphatase 1D (Homo sapiens), sequence (O15297 whole entry, looked up): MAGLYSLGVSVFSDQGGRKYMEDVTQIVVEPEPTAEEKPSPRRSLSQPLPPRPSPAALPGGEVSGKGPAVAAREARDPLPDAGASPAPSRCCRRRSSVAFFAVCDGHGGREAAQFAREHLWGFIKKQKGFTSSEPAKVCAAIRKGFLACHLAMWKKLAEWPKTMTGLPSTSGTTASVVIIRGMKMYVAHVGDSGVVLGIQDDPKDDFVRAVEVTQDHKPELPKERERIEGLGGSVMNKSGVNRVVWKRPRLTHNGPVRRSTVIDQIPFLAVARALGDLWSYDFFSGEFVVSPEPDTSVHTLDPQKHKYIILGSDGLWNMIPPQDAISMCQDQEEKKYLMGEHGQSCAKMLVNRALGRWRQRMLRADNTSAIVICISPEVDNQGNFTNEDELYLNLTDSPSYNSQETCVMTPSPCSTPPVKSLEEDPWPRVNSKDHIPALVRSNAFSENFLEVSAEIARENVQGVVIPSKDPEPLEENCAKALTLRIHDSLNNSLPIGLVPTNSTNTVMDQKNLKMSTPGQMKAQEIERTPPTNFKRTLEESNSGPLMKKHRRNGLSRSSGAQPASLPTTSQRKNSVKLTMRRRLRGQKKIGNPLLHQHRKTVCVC
In short: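 10 nM WIP1 + cpd, 1 h RT; + 2 uM VEPPL-pS-QETFS, 5 min RT; stop 0.5% formic acid; labelled product standard 1 uM; RapidFire MS. Buffer 50 mM Tris pH 7.5, 30 mM MgCl2, 1 mM TCEP.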

[3] = target: Protein phosphatase 1D (Homo sapiens) (UniProt O15297); assay: Rhodamine-PBP qHTS Assay for Modulators of WT P53-Induced Phosphatase 1 (WIP1) (AID 1347425)
In short: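 WIP1 (5 nM final) was preincubated with compound for 1 hour at room temperature. It then dephosphorylated 10 uM VEPPL-pS-QETFS peptide in Tris-HCl pH 7.5 with 30 mM MgCl2. Released Pi was detected by 10 uM Rh-PBP fluorescence (ex 525/em 598 nm) read at 1-min intervals for 11 min, as delta f1 - f0.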

[4] = Primary qHTS for inhibitors of La Crosse Virus (LACV) - induced cell death in SH-SY5Y cells (AID 1508616); further: potency means the concentration at half of the fitted maximal effect
In short: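 Luminescent ATP readout (ATPLite 1step, 5 min room temperature) measured rescue from LACV-induced death after 6 days of infection at 0.01 MOI; normalized to infected DMSO wells and uninfected DMSO wells.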

Measured: Potency

CC(C)C[C@H](NC(=O)[C@H](CCc1ccccc1)NC(=O)CN1CCOCC1)C(=O)N[C@@H](Cc1ccccc1)C(=O)N[C@@H](CC(C)C)C(=O)[C@@]1(C)CO1
active: [1] 93.8 nM | [4] 355 nM
inactive: [2] | [3]

C[C@@H]1C[C@H]2[C@@H]3CCC4=CC(=O)C=C[C@]4(C)[C@@]3(Cl)[C@@H](O)C[C@]2(C)[C@@]1(OC(=O)c1ccco1)C(=O)CCl
inactive: all assays above

CN(Cc1cc(Br)cc(Br)c1N)C1CCCCC1
inactive: all assays above

CCn1cc(C(=O)O)c(=O)c2cc(F)c(N3CCNCC3)nc21
inactive: all assays above

CNC1CCCN(c2c(F)cc3c(=O)c(C(=O)O)cn(C4CC4)c3c2OC)C1 (stereo not given)
inactive: all assays above

Cc1cc(NS(=O)(=O)c2ccc(N)cc2)no1
inactive: all assays above

CCCc1nc(C)c2c(=O)[nH]c(-c3cc(S(=O)(=O)N4CCN(CC)CC4)ccc3OCC)nn12
inactive: all assays above

CS(=O)(=O)c1ccc([C@@H](O)[C@@H](CO)NC(=O)C(Cl)Cl)cc1
inactive: all assays above

CCCCCCNC(=O)n1cc(F)c(=O)[nH]c1=O
inactive: all assays above

CC(C)(C)NC(=O)[C@H]1CC[C@H]2[C@@H]3CC[C@H]4NC(=O)C=C[C@]4(C)[C@H]3CC[C@]12C
inactive: all assays above
